Data on two compounds can be found in PubChem BioAssay AID624100 (ICCB-Longwood Screening Facility, Harvard Medical School, 2012).

In this experiment the target is Ubiquitin carboxyl-terminal hydrolase isozyme L5 (Homo sapiens) (UniProt Q9Y5K5). Nature of the experiment: proteasome-bound UCH37 Ub-AMC cleavage inhibition – biochemical, Ub-AMC cleavage rate, fluorescence, confirmation (AID 624100).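 Also: based on cleavage rate fitted by regression over a 30 min kinetic read; 0% = proteasome plus Ub-AMC and 100% = Ub-AMC without proteasome.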 As to conditions: at 20 µM, hits give high values.
Sequence of Ubiquitin carboxyl-terminal hydrolase isozyme L5 (Homo sapiens) (Q9Y5K5 whole entry, looked up): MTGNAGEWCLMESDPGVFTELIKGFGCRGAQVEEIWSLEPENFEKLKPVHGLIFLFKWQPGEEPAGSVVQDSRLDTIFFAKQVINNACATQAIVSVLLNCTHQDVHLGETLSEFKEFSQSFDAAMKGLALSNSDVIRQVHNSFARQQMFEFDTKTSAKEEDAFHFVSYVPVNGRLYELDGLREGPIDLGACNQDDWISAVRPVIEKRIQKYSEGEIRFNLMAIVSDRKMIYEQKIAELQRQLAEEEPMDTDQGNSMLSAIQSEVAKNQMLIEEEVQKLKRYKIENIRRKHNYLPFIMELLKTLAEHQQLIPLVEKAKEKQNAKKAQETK

The list shows a part of the results. A number with no mark means an inactive call. Activity calls are given as the source filed them.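 The calls were made as follows: active = average inhibition over replicates above about 50%, so the earlier screening hit is confirmed (limit read from the data); inactive = the rest, counted as false positives.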

Consider `COc1ccc(N2C(=O)/C(=C/c3ccco3)C(=O)NC2=S)cc1`, for which the inhibition is 68.9% (active).
`CCCCCCCCCCCCn1ccc(=N)cc1`: the inhibition is 40.2%.
